The values that follow come from PubChem BioAssay (NCI).

This is part of a sample that, as a whole, favours compounds with a hit. Of some 83,000 tested, about 20% had one in any assay.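 Testing used 96-well plates and a 48-hour single-concentration exposure. Example: -40 means 40% of the starting cells died.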 Values without a mark were called inactive. Calls of active or inactive are those of the source. The calls were made as follows: active = growth percent below 10; inactive = the rest.

Test systems include SK-MEL-2 melanoma; SN12C renal; UO-31 renal; TK-10 renal; A498 renal; CCRF-CEM leukemia; MOLT-4 leukemia; SR leukemia; RPMI-8226 leukemia; OVCAR-8 ovarian; OVCAR-5 ovarian; OVCAR-4 ovarian; SK-OV-3 ovarian; IGROV1 ovarian; OVCAR-3 ovarian; HS 578T breast; NCI/ADR-RES ovarian; ACHN renal.
Common to all, as to test: NCI-60 one-dose screen, 48 h (100 = growth as untreated, 0 = no growth, -100 = all killed)
Settings in all cases: 10 µM unless noted

Consider `CC[C@@]1(O)C(=O)OCc2c1cc1n(c2=O)Cc2c-1nc1ccccc1c2/C=N/OC(C)(C)C`, for which the growth was -17.8% (active) in the assay with SK-MEL-2 melanoma; 5.56% (active) with SN12C renal; -64.8% (active) with UO-31 renal; 1.26% (active) in the assay with TK-10 renal; -70.2% (active) in the assay with A498 renal; 4.16% (active) in the assay on CCRF-CEM leukemia. Moreover, the growth in the assay on MOLT-4 leukemia was -10.6% (active); in the assay with SR leukemia, -6.28% (active); in the assay on RPMI-8226 leukemia, -2.84% (active); in the assay with OVCAR-8 ovarian, 3.32% (active); in the assay with OVCAR-5 ovarian it was 10.5%; with OVCAR-4 ovarian, 30.1%. Moreover, the growth in the assay with SK-OV-3 ovarian is -15.7% (active); with IGROV1 ovarian it was 8.28% (active); in the assay on OVCAR-3 ovarian, -27.3% (active); in the assay on HS 578T breast, 33%; with NCI/ADR-RES ovarian, 1.09% (active).
Take `O=[N+]([O-])c1cccc2cc(S(=O)(=O)O)ccc12`: the growth is 101% in the assay on SK-MEL-2 melanoma; 98% in the assay on SN12C renal; 92.2% with UO-31 renal; 94% in the assay on TK-10 renal; 112% in the assay with ACHN renal; 115% in the assay with A498 renal. Moreover, the growth in the assay on CCRF-CEM leukemia is 94.6%; in the assay with MOLT-4 leukemia, 85.5%; in the assay with SR leukemia, 103%; in the assay with RPMI-8226 leukemia, 99%; in the assay on OVCAR-8 ovarian it was 98.9%; in the assay with OVCAR-5 ovarian, 107%. For the same compound, the growth in the assay on OVCAR-4 ovarian is 114%; in the assay with IGROV1 ovarian, 104%; in the assay with OVCAR-3 ovarian it was 99.8%; in the assay with HS 578T breast, 107%; in the assay with NCI/ADR-RES ovarian, 101%.
On to `COC(=O)c1oc2c(C(=O)/C=C/c3ccc(OC)cc3)c(OCCN3CCOCC3)ccc2c1C`, for which the growth with SK-MEL-2 melanoma is -30.6% (active); in the assay on SN12C renal it was 17.5%; with UO-31 renal, -66.4% (active); in the assay with TK-10 renal it was 25.4%; with ACHN renal, -34.5% (active); in the assay on A498 renal it was -47.7% (active). The growth in the assay on CCRF-CEM leukemia is -38.4% (active); with MOLT-4 leukemia, -20.5% (active); in the assay on SR leukemia it was -28% (active); in the assay with RPMI-8226 leukemia it was -50.7% (active); in the assay with OVCAR-8 ovarian, -37.6% (active); in the assay on OVCAR-5 ovarian, 29.8%. For the same compound, the growth is 16% in the assay with OVCAR-4 ovarian; 17.9% in the assay with SK-OV-3 ovarian; -4.01% (active) with IGROV1 ovarian; -15.1% (active) in the assay on HS 578T breast; 9.24% (active) in the assay on NCI/ADR-RES ovarian.
On to `Nc1ncnc2c1c(-c1ccc(Oc3ccccc3)cc1)nn2C[C@H]1SSC[C@@H]1O`, for which the growth in the assay on SK-MEL-2 melanoma is -46.5% (active); in the assay with SN12C renal it was 54.5%; in the assay with UO-31 renal, 17.4%; in the assay with ACHN renal it was 33.4%; in the assay on A498 renal, 27.9%; with CCRF-CEM leukemia it was -15.8% (active). Moreover, the growth in the assay with MOLT-4 leukemia was -51.2% (active); with SR leukemia it was -49.4% (active); with RPMI-8226 leukemia it was 46.2%; in the assay with OVCAR-8 ovarian, 79.4%; with OVCAR-5 ovarian, 82.1%; in the assay with OVCAR-4 ovarian it was 47.2%. Moreover, the growth with SK-OV-3 ovarian was 1.91% (active); in the assay on IGROV1 ovarian, 22%; in the assay with OVCAR-3 ovarian, -62.4% (active); in the assay on HS 578T breast, 68.3%; with NCI/ADR-RES ovarian it was 76.5%.
With `COc1cc2c(cc1OCCCCC(=O)Nc1ccc(-c3nc4ccccc4s3)cc1)N=C[C@@H]1CCCN1C2=O`, the growth in the assay on SK-MEL-2 melanoma is -2.21% (active); with SN12C renal, 15.3%; in the assay with UO-31 renal it was -31.6% (active); with TK-10 renal, -0.417% (active); in the assay with ACHN renal it was 1.84% (active); in the assay on A498 renal, -79.3% (active). In addition, the growth in the assay on MOLT-4 leukemia is -31.7% (active); in the assay with SR leukemia, -55.4% (active); in the assay on RPMI-8226 leukemia, -58.3% (active); in the assay with OVCAR-8 ovarian it was -8.71% (active); with OVCAR-5 ovarian it was 4.91% (active); in the assay with OVCAR-4 ovarian it was -11.9% (active). In addition, the growth in the assay on SK-OV-3 ovarian was 22.4%; in the assay with HS 578T breast it was -37.5% (active); in the assay with NCI/ADR-RES ovarian it was 67.6%.
Turning to `C/C(=N\N=C1/SCC(=O)N1c1ccccc1)c1ccco1`, the growth in the assay with SK-MEL-2 melanoma was 91.6%; with SN12C renal, 131%; in the assay with UO-31 renal, 84.9%; with TK-10 renal, 96.9%; in the assay on ACHN renal it was 106%; with A498 renal, 89.2%. Also, the growth in the assay with CCRF-CEM leukemia was -63.9% (active); with MOLT-4 leukemia, 112%; with RPMI-8226 leukemia, 72.2%; in the assay with OVCAR-8 ovarian, 103%; with OVCAR-5 ovarian it was 117%; in the assay with OVCAR-4 ovarian, 146%. The figures for the growth with SK-OV-3 ovarian, in the assay with IGROV1 ovarian and in the assay on HS 578T breast were 115%, 60.8% and 104%, respectively.
With `O=C(N/N=C/c1ccccc1O)c1ccccc1O`, the growth in the assay on SK-MEL-2 melanoma is 61.1%; with SN12C renal, 41%; in the assay with UO-31 renal it was 3.31% (active); in the assay on TK-10 renal, 42.4%; in the assay on ACHN renal it was 16.7%; with A498 renal, 99.6%. In addition, the growth is 12.7% in the assay with CCRF-CEM leukemia; 19.3% with MOLT-4 leukemia; 17.1% with SR leukemia; 37.4% in the assay with RPMI-8226 leukemia; 25.1% in the assay on OVCAR-8 ovarian; 55.3% in the assay with OVCAR-5 ovarian. Moreover, the growth is 24.3% in the assay with OVCAR-4 ovarian, 24.3% in the assay with IGROV1 ovarian and 21% with NCI/ADR-RES ovarian.
Take `CCc1cccc(-c2ccccc2)c1`: the growth with SK-MEL-2 melanoma was 116%; in the assay with SN12C renal it was 99.5%; in the assay on UO-31 renal it was 87.8%; with TK-10 renal, 106%; in the assay with ACHN renal it was 108%; in the assay with CCRF-CEM leukemia, 8.01% (active). In addition, the growth in the assay on MOLT-4 leukemia is 88%; in the assay with RPMI-8226 leukemia, 80.5%; with OVCAR-8 ovarian, 101%; in the assay with OVCAR-5 ovarian, 104%; in the assay on OVCAR-4 ovarian, 101%; in the assay with SK-OV-3 ovarian, 103%. In addition, the growth in the assay with IGROV1 ovarian is 107%; in the assay on OVCAR-3 ovarian, 109%; in the assay on NCI/ADR-RES ovarian, 111%.
In the case of `CC(C)CNCC(O)COc1ccc(C(C)(C)c2ccc(OCC(O)CNCC(C)C)cc2)cc1` (stereo unspecified), the growth in the assay on SK-MEL-2 melanoma is -6.06% (active); with SN12C renal, 67.5%; with UO-31 renal, -32.2% (active); with TK-10 renal, 66.6%; with A498 renal, 59.8%; with CCRF-CEM leukemia it was 0.812% (active). For the same compound, the growth was -35.8% (active) in the assay with MOLT-4 leukemia; -38.7% (active) in the assay with SR leukemia; -9.88% (active) in the assay with RPMI-8226 leukemia; 53.4% in the assay on OVCAR-8 ovarian; 80.8% with OVCAR-5 ovarian; 81% in the assay on OVCAR-4 ovarian. For the same compound, the growth in the assay with SK-OV-3 ovarian is 86.9%; in the assay on IGROV1 ovarian, 47.4%; with OVCAR-3 ovarian, 44.5%; with HS 578T breast, 65.4%; in the assay with NCI/ADR-RES ovarian, 86.7%.
Regarding `CC1(C)N=C(N)N=C(N)N1c1ccc(F)c(C(F)(F)F)c1`, the growth is 54.4% with SK-MEL-2 melanoma; 47.4% in the assay with SN12C renal; 41.8% with UO-31 renal; 65.5% with TK-10 renal; 36% in the assay with ACHN renal; 93.1% with A498 renal. The growth with CCRF-CEM leukemia is 20.8%; in the assay with RPMI-8226 leukemia, 50.4%; with OVCAR-8 ovarian it was 8.44% (active); in the assay with OVCAR-5 ovarian, 41.8%; in the assay on OVCAR-4 ovarian, 55.3%; in the assay on SK-OV-3 ovarian, 60.5%. The growth is 99.3% in the assay on HS 578T breast and 91.9% in the assay with NCI/ADR-RES ovarian.
With `CC(/C=C/C=C(\C)[C@H](O)[C@H](C)C(=O)O[C@H]1C[C@H](C)C=C2C=C[C@@]3(C)O[C@@H](O)CC(=O)[C@]3(C)[C@H]21)=C\C=C\C(=O)O`, the growth in the assay with SK-MEL-2 melanoma was -46.9% (active); with SN12C renal, 3.38% (active); with UO-31 renal it was 18.8%; in the assay with TK-10 renal, 15.5%; with A498 renal, -38.9% (active); in the assay with CCRF-CEM leukemia, 8.62% (active). In addition, the growth with MOLT-4 leukemia is 1.42% (active); in the assay with SR leukemia, 1.43% (active); in the assay with RPMI-8226 leukemia, 27.6%; with OVCAR-8 ovarian it was 21.6%; in the assay on OVCAR-5 ovarian, 18.6%; in the assay on OVCAR-4 ovarian, 23%. Further, the growth in the assay on SK-OV-3 ovarian was 2.67% (active); in the assay on IGROV1 ovarian, 5.48% (active); in the assay on OVCAR-3 ovarian, 2.71% (active); with HS 578T breast, -3.26% (active); in the assay on NCI/ADR-RES ovarian, 53.8%.
